Screening data: PubChem, National Center for Advancing Translational Sciences (NCATS)
Hits are enriched below; roughly 7.5% of the tested compounds scored in any of these assays.
Rab9 prom act = qHTS Assay for Rab9 Promoter Activators. AID 485297, 2010. 320,000 tested, 2.8% active. Potency, µM (titrated, usually from 9.22 µM), without a hit: at the highest dose activation, negative = inhibition, most hits filed as activators. Huh7 Rab9 promoter-luciferase reporter, luminescence, 24 h; also: % of control where 0% means no effect; nearly all actives have a fitted effect of over 60% in size
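Using Huh7 cells stably transfected with Rab9 promoter–luciferase, compounds were incubated 24 h at 37 °C, 5% CO2; luciferase luminescence was read 10 min after reagent addition.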
NPC1 prom act = qHTS Assay for NPC1 Promoter Activators. Huh7 NPC1 promoter luciferase reporter, 24 h. Potency, µM (top dose mostly 9.22 µM), inactives show at the top dose activation, most hits filed as activators. 320,000 tested, 2.4% active; also: % of control where 0% means no effect; nearly all actives have a fitted effect of over 60% in size
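NPC1 promoter–luciferase Huh7 cells; 24 h compound; luminescence.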
SMN2 splice up = qHTS Assay for Enhancers of SMN2 Splice Variant Expression; HEK293 SMN2-luciferase splicing reporter, luminescence, 30-36 h; Potency, µM (titrated, usually from 46.1 µM), for inactives: at the highest dose activity change, positive = activation, actives largely listed as activators; 210,000 tested, 2.8% active; also: % of control where 0% means no effect; nearly all actives have a fitted effect of over 55% in size
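HEK293 cells carry an SMN2 […]–luciferase reporter in which exon 7 inclusion puts luciferase in frame. Cells were plated 10-12 h before compound addition, then incubated 30-36 h at 37C. ONE-Glo luminescence was read; sodium butyrate at 4.5 mM final served as control.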
FLuc counter = qHTS profiling assay for firefly luciferase inhibitor/activator using purifed enzyme and Km concentrations of substrates (counterscreen for miR-21 project) | Luciferin 4-monooxygenase (Photinus pyralis), P08659 | purified FLuc, Km substrates, luminescence inhibition | Potency, µM (top dose mostly 57.5 µM), for inactives: at the highest dose activity change, negative = inhibition, actives largely listed as inhibitors | 360,000 tested, 6.9% active;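 also: plate controls were vehicle for no effect and reference inhibitor for full effect; nearly all actives have a fitted effect of over 55% in size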
Target sequence (P08659 whole entry, looked up): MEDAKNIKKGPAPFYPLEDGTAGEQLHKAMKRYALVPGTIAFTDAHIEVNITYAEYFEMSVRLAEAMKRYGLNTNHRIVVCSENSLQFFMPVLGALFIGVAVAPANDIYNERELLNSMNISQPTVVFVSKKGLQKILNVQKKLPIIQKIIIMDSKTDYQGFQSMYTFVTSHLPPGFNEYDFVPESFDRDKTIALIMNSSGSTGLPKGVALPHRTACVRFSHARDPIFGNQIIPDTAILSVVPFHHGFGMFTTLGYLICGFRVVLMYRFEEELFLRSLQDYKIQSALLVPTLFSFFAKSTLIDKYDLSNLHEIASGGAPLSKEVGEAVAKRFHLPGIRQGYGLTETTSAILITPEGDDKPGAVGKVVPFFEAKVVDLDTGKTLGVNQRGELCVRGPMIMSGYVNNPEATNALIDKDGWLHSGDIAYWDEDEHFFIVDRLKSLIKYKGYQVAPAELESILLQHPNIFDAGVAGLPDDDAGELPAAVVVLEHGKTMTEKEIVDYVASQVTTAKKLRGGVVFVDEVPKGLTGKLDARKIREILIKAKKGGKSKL
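Biochemical qHTS of compounds, final roughly 60 µM downward over six points, against 10 nM purified firefly luciferase using Km concentrations of substrates (10 uM D-luciferin, 10 uM ATP) in Tris acetate pH 7.5 buffer; luminescence output.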
ELG1 genotoxic = qHTS screen for small molecules that induce genotoxicity in human embryonic kidney (HEK293T) cells expressing luciferase-tagged ELG1 | HEK293T ELG1-luciferase reporter, luminescence, 16 h | Potency, µM (series often up to 46 µM), for the others: at the top dose activity change, positive = activation, most hits filed as activators | 330,000 tested, 1.3% active | AID 504466, 2011; also: % of control where 0% means no effect; nearly all actives have a fitted effect of over 60% in size
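Cells (2,000/well) expressing the ELG1-luciferase fusion are dosed by pin tool and kept 16 hr at 37 °C, 5% CO2. Signal comes from ONE-Glo luciferase reagent after 30 min at room temperature.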
* marks the source's active call; other numbers are inactive results; ? = inconclusive; / = no result given. Calls follow the shape of the dose curve; as a rule, active = well fitted curve in the direction sought with a large enough effect; inconclusive = small, poorly fitted or top-dose-only effect, or another doubt; inactive = no such curve, though single readings can be large; an effect the other way counts as inactive or inconclusive. Potency is read from the fitted curve at half-maximal effect.

SMILES	Rab9 prom act	NPC1 prom act	SMN2 splice up	FLuc counter	ELG1 genotoxic
O=C(NCCSCc1c(F)cccc1Cl)c1ccc(CN2CCOCC2)cc1	2.5µM*	12%	-17%	-10%	-1%
Cc1cccc(NC(=O)Cc2noc3ccccc23)c1	?	?	13µM*	17µM*	?
CC(=O)n1nc(-c2ccc(Cl)cc2)nc1NCc1ccco1	2.8µM*	?	/	-5%	21µM*
O=C(Cc1ccc(F)cc1)OCC(=O)c1cc2ccccc2o1	2%	9%	7%	21µM*	1%
Cc1ccc(NC(=O)Nc2cccnc2)cc1Cl	28%	?	/	4.8µM*	?
Brc1ccccc1-c1nnc(CSc2nnnn2-c2ccccc2)o1	3%	9%	16%	-22%	21%
COc1ccc(NC(=O)CSc2nc(O)c(C/C=C/c3ccccc3)c(=O)[nH]2)cc1	/	/	-3%	5.4µM*	/
O=C(/C=C/c1cccc(Cl)c1)Nc1ccncc1	24%	1%	-1%	17µM*	3%
CCN(CC)S(=O)(=O)c1cc(C(=O)OCC(=O)Nc2cccc(S(=O)(=O)N(C)C)c2)ccc1F	-5%	-7%	/	-12%	3%
O=C(/C=C/Nc1ccc(Nc2ccccc2)cc1)c1cccs1	2µM*	4µM*	/	4.3µM*	?
CCN(CC)CCCN(CC(=O)N(C)Cc1ccccc1)C(=O)c1ccc([N+](=O)[O-])cc1	3%	0%	/	1%	0%
COc1ccc(NC(=O)C(Cc2ccccc2)NS(=O)(=O)c2ccc3c(c2)oc(=O)n3C)c(OC)c1 (centres undefined)	/	/	14%	1%	/
CCCc1cc(NCCCn2ccnc2)n2nc(C)c(-c3ccccc3)c2n1	1%	-10%	/	5%	-4%
O=C(C#Cc1ccccc1)NCc1ccccc1F	23%	6%	/	?	-16%
O=C(CSCc1nc2ccccc2[nH]1)Nc1ccccc1	5%	0%	/	0%	-5%
COc1ccccc1NC(=O)Nc1nnc(C(C)c2ccccc2)s1 (centres undefined)	0%	1%	/	-16%	10%
CC(C)(C)c1ccc(C(=O)Nc2sc3c(c2C(=O)O)CCC3)cc1	-18%	-15%	/	11µM*	-6%
CCc1ccccc1NC(=S)N1N=CCC1c1ccccc1 (centres undefined)	-2%	1%	-2%	-19%	14%
CN(C)c1ccc(/C=N/NC(=O)CNC(=O)/C=C/c2ccccc2)cc1	?	?	/	2.4µM*	?
O=C(CCN1C(=O)/C(=C/c2ccc(Cl)cc2)SC1=S)NCCCn1ccnc1	-10%	-10%	/	-5%	-5%
N#C/C(=C\c1c[nH]c2ccccc12)C(=O)NCC1CCCO1 (centres undefined)	29%	18%	/	17µM*	?
Cc1ccc(C)c(SCC(=O)NNC(=O)c2csc(N3CCOCC3)n2)c1	-1%	2%	/	-3%	-4%
COc1ccc(C(=O)/C=C/Nc2ccc(NC(C)=O)cc2)cc1OC	-5%	-4%	-1%	?	4%
O=C(CSc1nnc(NC(=O)c2ccco2)s1)Nc1ccccc1F	0%	-2%	10%	15µM*	4%
CCOC(=O)N1CCN(C(=O)CNC(=O)c2nn(-c3ccc(OC)c(OC)c3)c(=O)c3ccccc23)CC1	12%	0%	/	6.7µM*	-11%
SMILES	Rab9 prom act	NPC1 prom act	SMN2 splice up	FLuc counter	ELG1 genotoxic
Cc1ccc(Cl)cc1-n1ncc2c(Nc3ccc4c(c3)OCCO4)ncnc21	/	/	/	11µM*	/
CC(C)OCCCNC(=O)c1cccc2c1C(=O)c1ccc(Cl)cc1S2(=O)=O	-2%	-1%	/	3%	1%
CCOc1ccccc1Nc1ncnc2c1cnn2-c1ccc(C)cc1	/	/	/	15µM*	/
O=C1CCN(S(=O)(=O)c2ccccc2)N1	0%	0%	-3%	-2%	2%
O=C(c1cccs1)N1CCC(c2nc(-c3ccc(S(=O)(=O)N4CCOCC4)cc3)no2)CC1	5%	-1%	-33%	-1%	-6%
O=C(/C=C/c1ccccc1)N1CCOCC1	?	-1%	/	?	6%
